Source: PubChem BioAssay AID1159580 (chemical genetic matrix, 2015)
The whole screen tested about 5,500 compounds, of which about 2,000 (36%) were called active. Another 18% or so got no clear call; they are omitted. Cut-off read from the data, not from the text of the source: active = normalized growth mostly below about 0.91 (no sharp cut-off); inconclusive = no clear call, values can overlap the other calls; inactive = mostly above about 0.92. This is one part of the list.

Assay: chemical genetic growth profiling, strain panel (AID 1159580);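 note: tested at 20 µM; growth read once vehicle control cultures reached saturation at 30 °C; 1 = growth at the plate median or of vehicle wells; lower values mean less growth of the strain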
Details: growth OD

Measured: normalized growth

NC(=O)c1ccc[n+]([C@@H]2O[C@H](COP(=O)([O-])OP(=O)(O)OC[C@H]3O[C@@H](n4cnc5c(N)ncnc54)[C@H](O)[C@@H]3O)[C@@H](O)[C@H]2O)c1
inactive: S. cerevisiae deletion strains, locus YJR075W, strain HOC1, hits give low values 1.02 | S. cerevisiae deletion strains, locus YKL009W, strain mrt4, hits give low values 0.975 | S. cerevisiae deletion strains, locus YKL068W, hits give low values 0.987 | S. cerevisiae deletion strains, locus YKL085W, strain MDH1 (second series), hits give low values 0.986 | S. cerevisiae deletion strains, locus YKL085W, strain MDH1, hits give low values 0.986 | S. cerevisiae deletion strains, locus YKL160W, strain elf1, hits give low values 1.06 | S. cerevisiae deletion strains, locus YKL190W, strain CNB1, hits give low values 0.996 | S. cerevisiae deletion strains, locus YKR001C, strain vps1, hits give low values 0.997 | S. cerevisiae deletion strains, locus YKR026C, strain gcn3, hits give low values 1.02 | S. cerevisiae deletion strains, locus YKR091W, strain srl3, hits give low values 1.02 | S. cerevisiae deletion strains, locus YLL001W, strain dnm1, hits give low values 1.03 | S. cerevisiae deletion strains, locus YLL026W, hits give low values 1.02 | S. cerevisiae deletion strains, locus YLL041C, strain sdh2, hits give low values 1.04 | S. cerevisiae deletion strains, locus YLR027C, strain aat2, hits give low values 1.03 | S. cerevisiae deletion strains, locus YLR039C, strain RIC1, hits give low values 0.987 | S. cerevisiae deletion strains, locus YLR058C, strain SHM2, hits give low values 0.977 | S. cerevisiae deletion strains, locus YLR102C, strain apc9, hits give low values 0.989 | S. cerevisiae deletion strains, locus YLR113W, strain HOG1, hits give low values 0.982 | S. cerevisiae deletion strains, locus YLR221C, strain rsa3, hits give low values 1.04 | S. cerevisiae deletion strains, locus YLR258W, strain gsy2, hits give low values 1.04 | S. cerevisiae deletion strains, locus YLR262C, strain YPT6 (second series), hits give low values 1.05 | S. cerevisiae deletion strains, locus YLR262C, strain YPT6, hits give low values 0.939 | S. cerevisiae deletion strains, locus YLR268W, strain sec22, hits give low values 1.08 | S. cerevisiae deletion strains, locus YLR320W, strain mms22, hits give low values 1.03 | S. cerevisiae deletion strains, locus YLR330W, strain CHS5, hits give low values 0.982 | S. cerevisiae deletion strains, locus YLR342W, strain FKS1 (second series), hits give low values 0.986 | S. cerevisiae deletion strains, locus YLR342W, strain FKS1, hits give low values 1.02 | S. cerevisiae deletion strains, locus YLR357W, strain rsc2, hits give low values 1.05 | S. cerevisiae deletion strains, locus YLR370C, strain arc18, hits give low values 1.04 | S. cerevisiae deletion strains, locus YLR371W, strain rom2, hits give low values 0.977 | S. cerevisiae deletion strains, locus YLR384C, strain iki3, hits give low values 1.04 | S. cerevisiae deletion strains, locus YLR418C, strain cdc73, hits give low values 1.02 | S. cerevisiae deletion strains, locus YML016C, strain PPZ1, hits give low values 0.982 | S. cerevisiae deletion strains, locus YML032C, strain rad52, hits give low values 1.01 | S. cerevisiae deletion strains, locus YML120C, strain ndi1, hits give low values 1.04 | S. cerevisiae deletion strains, locus YML124C, strain tub3, hits give low values 0.989 | S. cerevisiae deletion strains, locus YMR058W, strain fet3, hits give low values 1.04 | S. cerevisiae deletion strains, locus YMR078C, strain ctf18, hits give low values 0.986 | S. cerevisiae deletion strains, locus YMR125W, strain sto1, hits give low values 1.06 | S. cerevisiae deletion strains, locus YMR129W, hits give low values 1.02 | S. cerevisiae deletion strains, locus YMR205C, strain PFK2, hits give low values 1.04 | S. cerevisiae deletion strains, locus YMR223W, strain ubp8, hits give low values 0.974 | S. cerevisiae deletion strains, locus YMR231W, strain pep5, hits give low values 1.04 | S. cerevisiae deletion strains, locus YMR263W, strain SAP30, hits give low values 1 | S. cerevisiae deletion strains, locus YMR307W, strain GAS1, hits give low values 0.992 | S. cerevisiae deletion strains, locus YNL067W, strain RPL9B, hits give low values 1.01 | S. cerevisiae deletion strains, locus YNL071W, strain lat1, hits give low values 1.03 | S. cerevisiae deletion strains, locus YNL128W, strain TEP1, hits give low values 0.953 | S. cerevisiae deletion strains, locus YNL153C, strain GIM3, hits give low values 1.02 | S. cerevisiae deletion strains, locus YNL183C, strain NPR1, hits give low values 0.969 | S. cerevisiae deletion strains, locus YNL209W, strain ssb2, hits give low values 1.04 | S. cerevisiae deletion strains, locus YNL233W, strain BNI4, hits give low values 1.02 | S. cerevisiae deletion strains, locus YNL248C, strain rpa49, hits give low values 1.07 | S. cerevisiae deletion strains, locus YNL250W, strain rad50, hits give low values 0.985 | S. cerevisiae deletion strains, locus YNL271C, strain bni1, hits give low values 0.994 | S. cerevisiae deletion strains, locus YNL298W, strain CLA4, hits give low values 0.996 | S. cerevisiae deletion strains, locus YNL307C, strain MCK1, hits give low values 1.01 | S. cerevisiae deletion strains, locus YNL322C, strain KRE1 (second series), hits give low values 1.03 | S. cerevisiae deletion strains, locus YNL322C, strain KRE1, hits give low values 0.983 | S. cerevisiae deletion strains, locus YNR049C, strain mso1, hits give low values 1.02 | S. cerevisiae deletion strains, locus YNR052C, strain pop2, hits give low values 0.995 | S. cerevisiae deletion strains, locus YOL006C, strain TOP1, hits give low values 1.01 | S. cerevisiae deletion strains, locus YOL012C, strain htz1 0.903 | S. cerevisiae deletion strains, locus YOL147C, strain pex11, hits give low values 0.994 | S. cerevisiae deletion strains, locus YOR001W, strain rrp6, hits give low values 1.05 | S. cerevisiae deletion strains, locus YOR061W, strain CKA2, hits give low values 0.969 | S. cerevisiae deletion strains, locus YOR069W, strain VPS5, hits give low values 0.993 | S. cerevisiae deletion strains, locus YOR070C, strain gyp1, hits give low values 1.02 | S. cerevisiae deletion strains, locus YOR080W, strain dia2, hits give low values 1.02 | S. cerevisiae deletion strains, locus YOR083W, strain WHI5, hits give low values 1.06 | S. cerevisiae deletion strains, locus YOR106W, strain vam3, hits give low values 1.07 | S. cerevisiae deletion strains, locus YOR136W, strain idh2, hits give low values 0.991 | S. cerevisiae deletion strains, locus YOR144C, strain elg1, hits give low values 0.991 | S. cerevisiae deletion strains, locus YOR184W, strain ser1, hits give low values 1 | S. cerevisiae deletion strains, locus YOR231W, strain MKK1, hits give low values 0.999 | S. cerevisiae deletion strains, locus YOR265W, strain rbl2, hits give low values 1.02 | S. cerevisiae deletion strains, locus YOR270C, strain vph1, hits give low values 1.14 | S. cerevisiae deletion strains, locus YOR290C, strain snf2, hits give low values 1.07 | S. cerevisiae deletion strains, locus YOR316C, strain cot1, hits give low values 0.988 | S. cerevisiae deletion strains, locus YPL051W, strain arl3, hits give low values 1.05 | S. cerevisiae deletion strains, locus YPL055C, strain LGE1, hits give low values 0.997 | S. cerevisiae deletion strains, locus YPL078C, strain atp4, hits give low values 1.08 | S. cerevisiae deletion strains, locus YPL106C, strain sse1, hits give low values 1.04 | S. cerevisiae deletion strains, locus YPL240C, strain hsp82, hits give low values 1.01 | S. cerevisiae deletion strains, locus YPL241C, strain CIN2, hits give low values 0.984 | S. cerevisiae deletion strains, locus YPL256C, strain CLN2, hits give low values 0.961 | S. cerevisiae deletion strains, locus YPR119W, strain clb2, hits give low values 0.993 | S. cerevisiae deletion strains, locus YPR141C, strain kar3, hits give low values 0.991 | S. cerevisiae deletion strains, locus YPR163C, strain tif3, hits give low values 1 | S. cerevisiae deletion strains, locus YPR167C, strain met16, hits give low values 0.998 | S. cerevisiae deletion strains, strain wtn01, hits give low values 1.03 | S. cerevisiae strains, strain wild type, hits give low values 0.993
